TDP1 cell noCPT: qHTS for Inhibitors of human tyrosyl-DNA phosphodiesterase 1 (TDP1): qHTS in cells in absence of CPT; DT40 Tdp1-/- hTDP1 cells, no CPT, ATP luminescence, 48 h; Potency, µM (titrated, usually from 46.2 µM), inactives show top-dose activity change, negative = growth inhibition, usual class: inhibitors; 420,000 tested, 15% active; AID 686978, 2013; also: potency is read from the fitted curve at half-maximal effect; % is scaled to controls: 0 for no effect and ±100 for the full control effect; nearly all actives have a fitted effect of over 55% in size
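Chicken DT40 Tdp1-/- cells stably complemented with human TDP1 were seeded at 400 cells/well with DMSO in place of 20 nM camptothecin. After compound pinning, cells grew at least 48 hr at 37 °C; viability read by CellTiter-Glo luminescence.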
SW480 rereplic: inducers of DNA re-replication in SW480 colon cancer cells. SW480 DNA re-replication, Hoechst DNA content imaging, 48 h. Potency, µM (highest dose often 46.1 µM), without a hit: at the top dose re-replication activation, actives largely listed as activators. 340,000 tested, 1.8% active; also: potency is read from the fitted curve at half-maximal effect; % of control where 0% means no effect; nearly all actives have a fitted effect of over 55% in size
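Hoechst fluorescence of nuclei (405 nm excitation, 500-530 nm emission) measured by plate-scanning imager after 48 hr compound exposure at 37 C; re-replication scored as increased number of nuclei with elevated intensity.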
MCF10A rereplic: DNA re-replication induction in MCF 10a cells; MCF 10A DNA re-replication, Hoechst nuclear intensity, 48 h; Potency, µM (series often up to 46.1 µM), inactives show at the highest dose activity, positive = re-replication, hits mostly activators; 350,000 tested, 2.9% active; AID 624296; also: potency is read from the fitted curve at half-maximal effect; % of control where 0% means no effect; nearly all actives have a fitted effect of over 50% in size
Chronic BCR inh: blocks chronic active B-cell receptor signaling; ABC-DLBCL IkBa-CBG/CBR reporter, luminescence ratio, 4 h; Potency, µM (highest dose often 46.1 µM), for inactives: top-dose activity change, negative = inhibition, usual class: inhibitors; 340,000 tested, 0.05% active; AID 493014; active = well fitted inhibition curve with a large enough effect in the signal ratio, with a control signal flat, not every such curve was filed as active; inconclusive = small, poorly fitted or top-dose-only effect, or effect the other way, or a change in a side signal; the % refers to the signal ratio;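 also: potency is read from the fitted curve at half-maximal effect; plate controls were basal doxycycline-induced cells for no effect and cells given 10 µM MG132 for full effect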
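Doxycycline induced both beetle luciferases in TMD8 lymphoma cells; IKK-driven degradation limits the IkappaBalpha-fused green signal, while red luminescence normalises for cell number and nonspecific effects. Compounds tested up to 46 uM, 4 hrs.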
IL-1B inflam inh: inhibitors of inflammasome signaling (IL-1 beta secretion); THP-1 LPS/ATP IL-1B secretion, AlphaLISA, 16 h; stronger effect = lower value; activity change, % at 57.5 µM; 360,000 tested, 4.7% active; in the data active = activity change below about -50%; inconclusive = mostly about -30% to -49%; also: % is scaled to controls: 0 for no effect and ±100 for the full control effect
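Secreted IL-1B measured by AlphaLISA bead assay after 16 h compound exposure of THP-1 cells; compounds (final up to 57.5 uM) added 1 h before LPS (250 ng/mL) and ATP (1.25 mM) stimulation; lower signal means less secretion.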
TDP1 cell CPT: DT40-hTDP1 cell growth loss with CPT; Potency, µM (top dose mostly 46.2 µM), without a hit: top-dose activity change, negative = growth inhibition, hits mostly inhibitors; 420,000 tested, 12% active; chicken DT40 Tdp1-/-;hTDP1 cells + 20 nM CPT, ATP luminescence, 48 h; also: potency is read from the fitted curve at half-maximal effect; % is scaled to controls: 0 for no effect and ±100 for the full control effect; nearly all actives have a fitted effect of over 55% in size
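Chicken DT40 Tdp1-/- cells stably complemented with human TDP1 were seeded at 400 cells/well in medium containing 20 nM camptothecin, exposed to pin-transferred compounds, and grown at 37 °C for at least 48 hr. Viability was read as ATP luminescence.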
* hit, by the source's call; ? = inconclusive; / = no result given; ! = not confirmed by another sample; [ ] = dose if it differs, or a comment. An excerpt weighted towards active compounds, which were near 19% of everything screened. Unless noted, calls follow the shape of the dose curve; as a rule, active = well fitted curve in the direction sought with a large enough effect; inconclusive = small, poorly fitted or top-dose-only effect, or another doubt; inactive = no such curve, though single readings can be large; an effect the other way counts as inactive or inconclusive.

SMILES | TDP1 cell noCPT | SW480 rereplic | MCF10A rereplic | Chronic BCR inh | IL-1B inflam inh | TDP1 cell CPT
CCC(=O)N(C)/C=C1\Sc2ccccc2C1=O | -8% | 3% | -11% | ? | 22 | 8%
CC1CCN(CCC(=O)Nc2ccc(F)c(F)c2)CC1 | -29% | 8% | 3% | 0% | -4 | 0%
CC1(C(=O)Nc2cccc(Oc3ccccc3)c2)CCN1Cc1ccccc1OC(F)F (centres undefined) | ? | / | / | / | -13 | ?
Cc1ccc(Cl)cc1N1CCN(C(=O)CCS(=O)(=O)c2ccc3c(c2)NC(=O)CO3)CC1 | 10µM* | -29% | ? | -10% | -53* | ?
O=Cc1cc([N+](=O)[O-])ccc1N1CCN(Cc2ccc3c(c2)OCO3)CC1 | ? | -14% | ? | -4% | -64* | -5%
CCOC(=O)c1c(NC(=O)C(C)Sc2cn(CCNC(=O)c3ccccc3OC)c3ccccc23)sc2c1CCC2 (centres undefined) | 5.2µM* | / | / | / | / | 18µM*
CCOC(=O)c1ccccc1NC(=O)CN(c1ccccc1OCC)S(C)(=O)=O | ? | -4% | 1% | -3% | -6 | ?
Clc1cccc(Cl)c1C[n+]1ccc2ccccc2c1 | 1.5µM* | -1% | -5% | 1% | 13 | 1.6µM*
Cc1cccn2c(=O)c3cc(C(=O)NCc4ccco4)c(=N)n(C4CCCCC4)c3nc12 | ? | 16µM* | 23µM* | 4% | -98* | ?
CCCCn1nnnc1C(c1ccccc1)N1CCN(c2ncc(C(F)(F)F)cc2Cl)CC1 (centres undefined) | 18µM* | / | / | / | 8 | ?
CCCC(=O)C1=C(O)C(C(=O)OC)C(C)(C)CC1=Nc1cccc2ccccc12 (centres undefined) | 23µM* | 23% | ? | 7% | -4 | ?
CC(=O)Nc1ccc(OS(=O)(=O)c2ccccc2C)cc1 | ? | 1% | -3% | -1% | -2 | -1%
Cc1cc(C)cc(-n2ccn(Cc3ccccc3C)c(=O)c2=O)c1 | -29% | / | / | / | / | -21%
CC(=O)OC1CCC2(C)C(=CCC3C2CCC2(C)C3C[C@@H]3O[C@]32C(C)=O)C1 (some centres undefined) | 3% | / | / | / | / | 13%
CN1CCN(S(=O)(=O)c2cccc(C(=O)Oc3ccc(C(C)(C)C)cc3)c2)CC1 | ? | 3% | 0% | 1% | 5 | ?
O=C(Cc1ccc(S(=O)(=O)N2CCCC2)s1)Nc1cccc([N+](=O)[O-])c1 | 16µM* | -2% | -3% | -1% | -16 | ?
COc1ccc(CNC(=O)c2ccc(CS(=O)(=O)c3ccccc3OC)o2)cc1 | ? | / | / | 7% | / | -28%
COc1ccc(NC(=O)c2cc3c(=O)n(C)c4ccccc4c3n2C)cc1OC | ? | 1% | 10% | -7% | / | ?
COc1cc(C(=O)Nc2nc3c(s2)Cc2c(Br)ccc(OC)c2-3)cc(OC)c1OC | 15µM* | / | / | / | / | 15µM*
Cc1ccc2c(c1)nnn2C1CCN(CC(=O)NCCc2ccccc2)CC1 | ? | ? | 27% | 12% | -68* | ?
O=C(CCC(=O)Nc1ccc(F)cc1)N/N=C/c1ccc(Br)cc1 | 24% | -11% | 5% | -6% | -6 | -8%
C[C@H](CO)N1C[C@H](C)[C@@H](CN(C)C(=O)Nc2ccc(F)cc2)Oc2ncc(-c3ccc(F)cc3)cc2C1=O | ? | / | / | / | -14 | ?
CCn1c2ccc(F)cc2c2nnc(SCCN3CCCCC3)nc21 | 16µM*! | 8% | 15% | 8% | ? | ?
OC(c1ccc(F)c(F)c1)c1ncc(-c2cccc(F)c2)[nH]1 (centres undefined) | -19% | / | / | / | 0 | ?
CCCOc1cccc(C(=O)N(Cc2sccc2C)C2CCS(=O)(=O)C2)c1 (centres undefined) | 13µM* | / | / | / | / | ?
SMILES | TDP1 cell noCPT | SW480 rereplic | MCF10A rereplic | Chronic BCR inh | IL-1B inflam inh | TDP1 cell CPT
COc1ccc(Cl)cc1NC(=O)c1c(C(=O)Nc2cccc(C)c2C)sc2nc(C)cc(=O)n12 | 21µM* | / | / | / | / | ?
CCN(Cc1ccccc1)S(=O)(=O)c1ccc(C(=O)N(CCCN(C)C)c2nc3cc4c(cc3s2)OCO4)cc1 | -27% | ? | 7% | ? | -73* | ?
COc1cc2c(C(=O)N3CCN(c4ccccc4F)CC3)cn(C)c(=O)c2cc1OC | -24% | 2% | -3% | 0% | 13 | -8%
O=[N+]([O-])c1nn(-c2ccc3c(c2)OCCO3)n(O)c1=Nc1ccccc1 | 23µM* | -6% | 15% | ? | 15 | 26µM*
Cc1cccc2c1-c1sc(C(=O)NCc3ccc(Cl)cc3)cc1CO2 | -17% | / | / | / | / | -29%
COc1ccccc1NC(=O)c1sc2nc(-c3ccco3)ccc2c1N | ? | 29% | 15µM* | -1% | 1 | -16%
CCOC(=O)C1(Cc2ccccc2)CCCN(Cc2cccc(C(C)=O)c2)C1 (centres undefined) | 16µM* | -9% | 9% | 2% | 15 | ?
CC1Cc2ccccc2N1C(=O)CCS(=O)(=O)c1ccc2c(c1)NC(=O)CS2 (centres undefined) | ? | 1% | 1% | 0% | 0 | 23µM*
N#C/C(=C\c1ccc(O)cc1)c1nc2ccccc2o1 | ? | 1% | ? | ? | -2 | 0%
O=CN(Cc1nc2ccccc2[nH]1)c1ccc(C(=O)O)cc1 | -3% | 2% | -7% | / | 3 | 8%
Clc1cccc(-c2nc3ccccn3c2Nc2ccc3c(c2)OCCO3)c1 | 8.2µM* | / | / | / | / | ?
CC(C)(C)c1ccc(C(=O)NCC(c2ccco2)S(=O)(=O)c2ccccc2)cc1 (centres undefined) | 23µM* | / | / | / | / | 18µM*
Cc1ccc(S(=O)(=O)CS(=O)(=O)c2ccc(C)cc2)cc1 | -20% | -2% | -1% | / | -5 | -20%
CC1CCc2c(N3CCC(O)CC3)c(F)cc3c(=O)c(C(=O)O)cn1c23 (centres undefined) | ? | -80% | -40% | 2% | 0 | ?
COc1ccccc1N(CC(=O)NCc1ccc2c(c1)OCO2)C(=O)CCC(=O)Nc1nccs1 | -18% | 8% | -1% | 0% | -26 | 6%
Cc1ccc(C(=O)NNC(=O)c2ccc(S(=O)(=O)N(C)c3ccccc3)cc2)cc1 | -4% | -1% | 6% | 1% | 14 | -1%

Screening data: PubChem BioAssay, National Center for Advancing Translational Sciences (NCATS)
